Measured values taken from PubChem BioAssay (Tox21).
Inconclusive results are not listed. Active and inactive are the calls of the source. Unless noted, calls follow the shape of the dose curve; as a rule, active = well fitted curve in the direction sought with a large enough effect in the repeat runs; inconclusive = weak or mixed curves; inactive = no such curve, though single readings can be large; an effect the other way counts as inactive or inconclusive.

Legend:
[1] = qHTS assay to identify small molecule antagonists of the estrogen related receptor (ERR) signaling pathway from Tox21 library - cell viability counter screen (AID 1224834); also: nearly all actives have a fitted effect of over 30% in size
Summary of the method: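 In this quantitative HTS format, ERR cells receive compounds in DMSO and are incubated for 17.5 h at 37 C. Live-cell protease activity is then detected with CellTiter-Fluor.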

[2] = target: Luciferin 4-monooxygenase (Photinus pyralis) (UniProt P08659); experiment: qHTS assay to identify small molecule inhibitors of firefly luciferase (AID 1224835); also: nearly all actives have a fitted effect of over 25% in size
Summary of the method: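 Quantitative HTS format; KM concentrations of both substrates. Purified P. pyralis FLuc activity quantified from luminescence images.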

[3] = qHTS assay to identify small molecule agonists of the constitutive androstane receptor (CAR) signaling pathway - cell viability counter screen (AID 1224836); also: nearly all actives have a fitted effect of over 45% in size
Summary of the method: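 Double-stable HepG2 hepatoma cells (hCAR plus CYP2B6-2.2kb) are treated for 23 h at 37 C with test compounds in 15-point concentration series. PK11195 at 0.75 uM final is co-added. Cell viability is quantified by CellTiter-Fluor.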

[4] = qHTS assay to identify small molecule antagonists of the constitutive androstane receptor (CAR) signaling pathway - cell viability counter screen (AID 1224837); also: nearly all actives have a fitted effect of over 45% in size
Summary of the method: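 In quantitative HTS format, compounds at 15 concentrations were applied to HepG2 cells double-transfected with hCAR and CYP2B6-2.2kb under 50 nM CITCO stimulation; live-cell protease activity was read after 23 hr via CellTiter-Fluor.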

[5] = qHTS assay to identify small molecule antagonists of the estrogen related receptor signaling pathway with the pleiotropic PPARgamma coactivator (PGC) from Tox21 10K library - cell viability counter screen (AID 1224840; active = well fitted cell-killing curve with a large enough effect in the repeat runs, not every such curve was filed as active; also: nearly all actives have a fitted effect of over 40% in size)
Summary of the method: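 Viability counter screen, PGC/ERR cells: 17.5 h compound exposure at 37 C, CellTiter-Fluor fluorescence endpoint.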

[6] = qHTS assay to identify small molecule antagonists of the estrogen related receptor signaling pathway with the pleiotropic PPARgamma coactivator (PGC) from Tox21 10K library (AID 1224841; call rule not given here; also: actives are mostly falling curves and most rising ones were filed inactive; nearly all actives have a fitted effect of over 50% in size)
Summary of the method: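 In the PGC/ERR line, DMSO solutions of test chemicals are pin-delivered to 2,000 cells/well six hours after dispensing. Following eighteen hours' incubation, One-Glo reagent is added and luminescence recorded.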

[7] = qHTS assay to identify small molecule agonists of the estrogen related receptor signaling pathway with the pleiotropic PPARgamma coactivator (PGC) from Tox21 10K library (AID 1224842); also: nearly all actives have a fitted effect of over 15% in size
Summary of the method: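 PGC/ERR reporter cells (NTP line) were seeded 2,000 per well, rested 6 h at 37 C/5% CO2, then pin-dosed with compounds in DMSO for 18 h at 37 C; luciferase read by One-Glo luminescence after 30 min at room temperature.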

[8] = target: Thyrotropin receptor (Homo sapiens) (UniProt P16473); experiment: qHTS assay to identify small molecule agonists of the thyroid stimulating hormone receptor (TSHR) signaling pathway (AID 1224843; calls by dose curve; also: nearly all actives have a fitted effect of over 45% in size)
Summary of the method: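 Using 15 concentrations per compound in triplicate, cAMP production was monitored in TSHR-HEK293 cells after 30 min compound incubation at RT; HTRF reagents followed, with fluorescence intensity recorded after 1 h.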

[9] = qHTS assay to identify small molecule agonists of the hypoxia (HIF-1) signaling pathway - cell viability counter screen (AID 1224844; calls by dose curve; also: nearly all actives have a fitted effect of over 50% in size)
Summary of the method: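 Same wells as the HIF-1 reporter screen; ME-180 cells carrying HRE-bla, 17 hr treatment at 37C; CellTiter-Glo luminescence read after 30 min at room temperature.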

[10] = qHTS assay to identify small molecule agonists of the hypoxia (HIF-1) signaling pathway (AID 1224846; active = well fitted activation curve with a large enough effect in the signal ratio in the repeat runs, not every such curve was filed as active; the % refers to the signal ratio)
Summary of the method: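 In ME-180 cells bearing an HRE-bla construct, 17 h treatment with DMSO-dissolved compounds at 37C was followed by CCF4-AM loading to quantify reporter induction.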

[11] = qHTS assay to identify small molecule agonists of H2AX - cell viability counter screen (AID 1224847; calls by dose curve; also: top concentration of the series differs between compounds; nearly all actives have a fitted effect of over 30% in size)
Summary of the method: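 For this counter screen, overnight-attached CHO-K1 cells received test compounds (15 concentrations, 0.76% DMSO final); 3 hr later at 37C, CellTiter-Glo reagent was added and luminescence recorded after 30 min at room temperature.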

[12] = qHTS assay to identify small molecule antagonists of the estrogen related receptor (ERR) signaling pathway from Tox21 library (AID 1224848); also: nearly all actives have a fitted effect of over 50% in size
Summary of the method: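 Tox21 10K compounds in DMSO tested for ERR pathway antagonism in NTP's ERR cell line; 18 h, 37 C exposure; ONE-Glo luminescence.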

[13] = qHTS assay to identify small molecule agonists of the estrogen related receptor (ERR) signaling pathway from Tox21 library (AID 1224849; calls by dose curve; also: nearly all actives have a fitted effect of over 15% in size); details: ERR reporter cell line, ONE-Glo luciferase, 18 h; at 92.4 µM (top of the series) unless noted
Summary of the method: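 Reporter cells (ERR, NTP source) treated with Tox21 10K compounds 18 h, 37 C. Readout: ONE-Glo luminescence, 30 min RT.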

[14] = qHTS RealTime-Glo MT Cell Viability Assay in HepG2 cells - 24 hour (AID 1224867); also: nearly all actives have a fitted effect of over 50% in size
Summary of the method: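 HepG2 cells (600/well) were dispensed with RealTime-Glo reagents, incubated 5 h at 37 °C, then treated with compounds in DMSO for up to 40 h. Nonlytic NanoLuc luminescence reflecting viable cells was read at each stated time point.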

[15] = qHTS RealTime-Glo MT Cell Viability Assay in HEK293 cells - 32 hour (AID 1224868)
Summary of the method: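 HEK293 cells seeded with NanoLuc/prosubstrate reagent, rested 5 h at 37 C, then dosed and kept at 37 C up to 40 h. Nonlytic real-time luminescence from viable cells read at 0, 8, 16, 24, 32 and 40 h.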

[16] = A CellTox Green Cytotoxicity Assay to monitor cytotoxicity in HEK293 cells - 0 hour (AID 1224869); also: nearly all actives have a fitted effect of over 50% in size
Summary of the method: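 Homogeneous no-lysis format: HEK293 cell suspension mixed with CellTox Green reagent, seeded, incubated 5 h at 37 C/5% CO2, then dosed by pintool with compound in DMSO.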

[17] = target: Nuclear receptor subfamily 1 group I member 3 (Homo sapiens) (UniProt Q14994); experiment: qHTS assay to identify small molecule antagonists of the constitutive androstane receptor (CAR) signaling pathway (AID 1224838); also: nearly all actives have a fitted effect of over 40% in size
Summary of the method: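 CITCO-stimulated (50 nM final) HepG2 cells stably transfected with hCAR and CYP2B6-2.2kb luciferase were exposed to compounds at 15 concentrations for 24 h at 37 C/5% CO2. A luciferase reagent was added and luminescence recorded after 30 min.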

[18] = target: Nuclear receptor subfamily 1 group I member 3 (Homo sapiens) (UniProt Q14994); experiment: qHTS assay to identify small molecule agonists of the constitutive androstane receptor (CAR) signaling pathway (AID 1224839);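 also: HepG2 cells stably carrying human CAR and a CYP2B6 luciferase reporter; nearly all actives have a fitted effect of over 15% in size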
Summary of the method: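 Readout: firefly luciferase luminescence via ONE-Glo. System: HepG2 double-stable for hCAR and CYP2B6-2.2kb. Conditions: 15-point compound titration, PK11195 at 0.75 uM final, 24 h incubation.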

[19] = qHTS assay to identify small molecule agonists of H2AX (AID 1224845; active = well fitted activation curve with a large enough effect in the signal ratio in the repeat runs, not every such curve was filed as active; the % refers to the signal ratio)
Summary of the method: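 Wild-type CHO-K1 cells plated overnight, then exposed 3 hr at 37C to compounds at 15 concentrations (0.76% DMSO). Lysed, then HTRF anti-pH2AX(S139)-cryptate/anti-H2AX-d2 detection after 24 hr at room temperature; emissions 665 and 620 nm.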
% is scaled to controls: 0 for no effect and ±100 for the full control effect.

Chain of Nuclear receptor subfamily 1 group I member 3 (Homo sapiens) (Q14994 whole entry, looked up): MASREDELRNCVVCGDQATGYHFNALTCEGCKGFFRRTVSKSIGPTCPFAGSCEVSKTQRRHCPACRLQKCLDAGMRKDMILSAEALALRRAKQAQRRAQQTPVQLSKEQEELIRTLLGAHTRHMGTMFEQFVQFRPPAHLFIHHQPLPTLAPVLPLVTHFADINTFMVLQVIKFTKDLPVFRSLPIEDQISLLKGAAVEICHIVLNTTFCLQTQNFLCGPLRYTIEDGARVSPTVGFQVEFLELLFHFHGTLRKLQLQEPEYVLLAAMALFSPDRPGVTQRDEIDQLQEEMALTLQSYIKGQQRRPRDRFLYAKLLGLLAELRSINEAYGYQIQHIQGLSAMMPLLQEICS
Chain of Luciferin 4-monooxygenase (Photinus pyralis) (P08659 whole entry, looked up): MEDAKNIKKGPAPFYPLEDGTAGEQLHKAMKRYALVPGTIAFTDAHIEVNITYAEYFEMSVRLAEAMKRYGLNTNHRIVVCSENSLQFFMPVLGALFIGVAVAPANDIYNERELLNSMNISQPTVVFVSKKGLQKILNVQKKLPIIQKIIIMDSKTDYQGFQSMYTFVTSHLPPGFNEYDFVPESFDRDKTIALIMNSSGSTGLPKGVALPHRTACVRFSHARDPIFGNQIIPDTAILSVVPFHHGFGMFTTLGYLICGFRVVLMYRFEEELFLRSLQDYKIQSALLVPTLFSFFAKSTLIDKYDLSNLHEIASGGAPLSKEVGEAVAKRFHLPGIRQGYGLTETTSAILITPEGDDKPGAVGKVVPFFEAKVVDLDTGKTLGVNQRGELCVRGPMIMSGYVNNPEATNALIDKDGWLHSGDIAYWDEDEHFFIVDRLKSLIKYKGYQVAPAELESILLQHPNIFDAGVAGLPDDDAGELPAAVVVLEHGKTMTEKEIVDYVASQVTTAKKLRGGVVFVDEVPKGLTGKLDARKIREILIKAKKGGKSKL
Chain of Thyrotropin receptor (Homo sapiens) (P16473 whole entry, looked up): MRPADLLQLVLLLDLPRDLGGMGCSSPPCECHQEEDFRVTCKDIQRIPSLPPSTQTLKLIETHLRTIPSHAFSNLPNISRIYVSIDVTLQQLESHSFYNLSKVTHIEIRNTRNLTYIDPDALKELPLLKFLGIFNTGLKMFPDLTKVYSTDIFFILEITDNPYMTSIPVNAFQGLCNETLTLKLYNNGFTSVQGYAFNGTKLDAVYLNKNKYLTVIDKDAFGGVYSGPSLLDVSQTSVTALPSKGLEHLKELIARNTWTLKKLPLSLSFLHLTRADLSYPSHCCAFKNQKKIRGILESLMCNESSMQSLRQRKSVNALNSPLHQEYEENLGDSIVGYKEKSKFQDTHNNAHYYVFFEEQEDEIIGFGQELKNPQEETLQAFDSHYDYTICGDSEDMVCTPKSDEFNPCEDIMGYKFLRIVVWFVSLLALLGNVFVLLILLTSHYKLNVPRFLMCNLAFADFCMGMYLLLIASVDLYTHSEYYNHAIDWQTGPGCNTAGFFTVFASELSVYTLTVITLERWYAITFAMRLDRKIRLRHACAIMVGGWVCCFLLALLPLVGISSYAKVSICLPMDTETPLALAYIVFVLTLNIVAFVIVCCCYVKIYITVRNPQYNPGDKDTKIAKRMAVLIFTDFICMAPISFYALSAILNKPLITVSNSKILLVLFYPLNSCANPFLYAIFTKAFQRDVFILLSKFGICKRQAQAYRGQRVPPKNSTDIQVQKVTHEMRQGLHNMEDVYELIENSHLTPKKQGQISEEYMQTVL

OCc1ccccn1
inactive: Potency [1] | Potency [2] | outcome [3] | outcome [4] | outcome [5] | Potency [6] | Potency [7] | outcome [8] | Potency [9] | outcome [10] | Potency [11] | Potency [12] | activity change, positive = activation [13] 4.19% [at 42.5 µM] | outcome [14] | Potency [15] | Potency [16]

CC1=CC(C)C(C=O)C(C)C1 (configuration not stated)
inactive: Potency [1] | Potency [2] | outcome [3] | outcome [4] | Potency [17] | Potency [18] | outcome [8] | Potency [9] | outcome [19] | outcome [10] | Potency [11] | outcome [14] | Potency [15] | Potency [16]

COc1cccc(Br)c1
inactive: Potency [1] | Potency [2] | outcome [3] | outcome [4] | outcome [5] | Potency [6] | Potency [7] | outcome [8] | Potency [9] | outcome [19] | outcome [10] | Potency [11] | Potency [12] | activity change, positive = activation [13] 0.21% | outcome [14] | Potency [16]

NC(=S)Nc1cccc2ccccc12
inactive: viability change, negative = cytotoxic [1] 1.64% [at 8.39 µM] | activity change, negative = inhibition [2] 2.89% [at 10.5 µM] | activity change, negative = cytotoxicity [4] -0.426% [at 8.39 µM] | activity, negative = inhibition [17] 3.74% [at 8.39 µM] | activation [18] 2.72% [at 8.39 µM] | viability change, negative = cytotoxic [5] 3.04% [at 8.39 µM] | activation [8] 1.3% [at 8.39 µM] | activity change, negative = cytotoxicity [9] -3.12% [at 6.97 µM] | activation (H2AX phosphorylation) [19] 4.19% [at 14 µM] | activation [10] 1.15% [at 7.01 µM] | activity change, negative = cytotoxicity [11] 1.9% [at 14 µM] | activity change, negative = cytotoxicity [14] 1.73% [at 6.97 µM] | activity change, negative = cytotoxic [15] 15.6% [at 6.97 µM] | cytotoxicity [16] 0.823% [at 6.97 µM]

CCCCC=O
inactive: Potency [1] | Potency [2] | outcome [3] | outcome [4] | outcome [8] | Potency [9] | outcome [19] | outcome [10] | Potency [11] | outcome [14] | Potency [15] | Potency [16]

OC/C=C/c1ccccc1
inactive: Potency [1] | Potency [2] | outcome [3] | outcome [4] | Potency [9] | outcome [19] | outcome [10] | Potency [11] | outcome [14] | Potency [15] | Potency [16]

CC(C)(C)N(CCO)CCO
inactive: Potency [1] | Potency [2] | outcome [4] | Potency [17] | Potency [18] | outcome [5] | outcome [8] | Potency [9] | outcome [19] | outcome [10] | Potency [11] | outcome [14] | Potency [15] | Potency [16]

CC1(C)SC(C)(C)SC(C)(C)S1
inactive: Potency [1] | Potency [2] | outcome [3] | outcome [4] | Potency [6] | Potency [7] | outcome [8] | Potency [9] | outcome [10] | Potency [12] | activity change, positive = activation [13] -8.06% | outcome [14] | Potency [16]

CN1[C@@H]2CC[C@H]1CC(NC(=O)n1c(=O)[nH]c3ccccc31)C2 (some centres not stated)
inactive: Potency [1] | Potency [2] | outcome [3] | outcome [4] | outcome [5] | Potency [6] | Potency [7] | Potency [9] | outcome [10] | Potency [11] | Potency [12] | activity change, positive = activation [13] 7.7% [at 42.5 µM] | Potency [15] | Potency [16]

O=c1[nH]c2ccccc2c(=O)n1CCCl
inactive: Potency [1] | Potency [2] | outcome [4] | Potency [17] | Potency [18] | outcome [5] | Potency [6] | Potency [7] | outcome [8] | Potency [9] | outcome [19] | outcome [10] | Potency [11] | Potency [12] | activity change, positive = activation [13] -3.42% [at 42.5 µM] | outcome [14] | Potency [15] | Potency [16]
